Data on twelve compounds can be found in PubChem BioAssay (EPA / NIEHS).

The nature of assay [1]: CCTE_Shafer_MEA_dev_per_network_spike_spike_number_mean: CCTE's Neural Network Formation Assay for Mean Number of Spikes in a Network Spike, Shafer Lab (AID 2284053). The gist of the method: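 First, rat cortical cells (1.5 x 10^5/well) were seeded onto MEA wells; second, dosing began at plating and was refreshed on DIV 5 and 9; finally, network-spike spike counts across DIV 5–12 were summarized as AUC.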

Assay [2] in a line: CCTE_Shafer_MEA_dev_per_network_spike_spike_percent: CCTE's Neural Network Formation Assay for Percent of Spikes in a Network Spike, Shafer Lab (AID 2284054). The gist of the method:
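Rat primary cortical neurons were grown on 48-well MEA plates (16 electrodes/well), exposed from plating day 0 through day 12, with treatment renewed on DIV 5 and 9. Percent of spikes within 0.05 s network-spike peaks was measured, summarised as AUC across days 5, 7, 9, 12.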

Assay [3] is described as follows: CCTE_Shafer_MEA_dev_mutual_information_norm: CCTE's Neural Network Formation Assay for Mutual Information Normalization, Shafer Lab (AID 2284091). The gist of the method:
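Primary rat cortical neurons on PEI-coated 48-well MEA plates, 1.5 x 10^5 cells/well, exposed from day 0 through day 12 with re-dosing at DIV 5 and 9. Mutual information between electrodes recorded days 5, 7, 9, 12; trapezoidal AUC, loss-of-signal fit versus DMSO.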

Assay [4] in a line: CCTE_Mundy_HCI_Cortical_Synap_Neur_Matur_NeuriteSpotCountPerNeuriteLength: CCTE's Synaptogenesis and Neurite Maturation Assay in rat cortical cells for Neurite Spot Count per Neurite Length, Mundy Lab (AID 2284210). The gist of the method: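 Rat primary cortical cultures, AraC added at DIV 5 to suppress glia; chemical exposure from DIV 7 to DIV 12. Fixed cells stained for MAP2 and synaptophysin plus Hoechst; synaptophysin puncta per neurite length quantified by high-content imaging, relative to DMSO.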

The nature of assay [5]: CCTE_Mundy_HCI_Cortical_Synap_Neur_Matur_BPCount: CCTE's Synaptogenesis and Neurite Maturation Assay in rat cortical cells for Branch Point Count, Mundy Lab (AID 2284211). The gist of the method: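 Branch point number is quantified by automated imaging of fluorescently labelled neurites and synapses in rat primary cortical neurons exposed from DIV 7 to DIV 12. Activity is analysed relative to DMSO negative control.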

The nature of assay [6]: CCTE_Mundy_HCI_Cortical_NOG_NeuriteCount: CCTE's Neurite Outgrowth Assay in rat cortical cells for Neurite Count, Mundy Lab (AID 2284212).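 Further: cells fixed about two days after chemical exposure began.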 The method in brief:
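Neurite number per cell from high-content imaging of betaIII-tubulin immunostaining, with Hoechst nuclear counterstain.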

A short description of assay [7]: CCTE_Mundy_HCI_Cortical_NOG_NeuriteLength: CCTE's Neurite Outgrowth Assay in rat cortical cells for Neurite Length, Mundy Lab (AID 2284213). The method in brief:
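Neurite length was read by high-content imaging of βIII-tubulin-labelled neurites in rat primary cortical cultures. Activity was fitted relative to DMSO.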

Assay [8] in a line: CCTE_Mundy_HCI_Cortical_Synap_Neur_Matur_NeuriteLength: CCTE's Synaptogenesis and Neurite Maturation Assay in rat cortical cells for Neurite Length, Mundy Lab (AID 2284214). The method in brief: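 Neurite length in rat primary cortical cultures is imaged after MAP2, synaptophysin and Hoechst staining. Dosing starts DIV 7, ending DIV 12; DMSO serves as negative control and baseline.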

Assay [9] in a line: CCTE_Mundy_HCI_Cortical_Synap_Neur_Matur_NeuriteSpotCountPerNeuron: CCTE's Synaptogenesis and Neurite Maturation Assay in rat cortical cells for Neurite Spot Count per Neuron Count, Mundy Lab (AID 2284215). The method in brief:
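Rat primary cortical cultures given AraC at DIV 5, dosed from DIV 7 to DIV 12 with media change. Fixed, stained for MAP2, synaptophysin and Hoechst; neurite-associated synaptophysin puncta per neuron quantified by high-content imaging versus DMSO.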

Assay [10] in a line: CCTE_Mundy_HCI_Cortical_Synap_Neur_Matur_SynapseCount: CCTE's Synaptogenesis and Neurite Maturation Assay in rat cortical cells for Synapse Count, Mundy Lab (AID 2284218). The gist of the method: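 Synapse count per neuron is measured in rat cortical neurons exposed to chemicals between DIV 7 and DIV 12, with glial growth arrested by AraC at DIV 5. Synaptophysin and MAP2 staining is imaged automatically; activity is fitted relative to DMSO.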

A short description of assay [11]: CCTE_Mundy_HCI_Cortical_Synap_Neur_Matur_NeuriteCount: CCTE's Synaptogenesis and Neurite Maturation Assay in rat cortical cells for Neurite Count, Mundy Lab (AID 2284222).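 Further: exposure from day 7 to day 12 in vitro with readout at day 12.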 The gist of the method:
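In this multiplexed morphology readout, rat primary cortical neurons are fixed at DIV 12 following dosing at DIV 7 and stained for MAP2, synaptophysin and nuclei. High-content image analysis yields neurite count.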

Assay [12] can be described thus: CCTE_Mundy_HCI_Cortical_Synap_Neur_Matur_CellBodySpotCount: CCTE's Synaptogenesis and Neurite Maturation Assay in rat cortical cells for Cell Body Spot Count, Mundy Lab (AID 2284223). The gist of the method: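 Primary rat cortical cultures, AraC added at DIV 5; dosed DIV 7 through DIV 12 […]. Fixed, stained for MAP2 and synaptophysin with Hoechst; cell body-associated synaptophysin puncta per neuron counted by high-content imaging, loss vs DMSO.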

Assay [13] can be described thus: CCTE_Mundy_HCI_Cortical_NOG_BPCount: CCTE's Neurite Outgrowth Assay in rat cortical cells for Branch Point Count, Mundy Lab (AID 2284237). The method in brief:
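Measured 50.33 h after dosing, this morphology endpoint uses rat primary cortical cultures labelled for betaIII-tubulin. Branch points are quantified by high-content imaging, with DMSO as negative control and baseline.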

A short description of assay [14]: CCTE_Mundy_HCI_hNP1_Casp3_7: CCTE's Caspase-Glo 3/7 Assay in human neuroprogenitor cells for Apoptosis, Mundy Lab (AID 2284240). The gist of the method:
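Luminescent caspase-3/7 readout, 26.5 h post-dose, in human neural progenitor cells from WA09 embryonic stem cells. Cells grew 40–44 h at 37 °C, 5% CO2 before chemical addition. Activity analysed as signal increase over DMSO baseline.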

Assay [15] is described as follows: CCTE_Mundy_HCI_iCellGluta_NOG_NeuronCount: CCTE's Neurite Outgrowth Assay in iCellGluta cells for Neuron Count, Mundy Lab (AID 2284340; active means hit-call score of the fitted dose curve at least 0.9, where 1 is the maximum;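 further: cells fixed about 48 h after compound addition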). The method in brief: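 Neuron count read by automated high-content imaging of Hoechst 33342 and betaIII-tubulin/Alexa Fluor-488 labelling in human iPSC glutamatergic neurons. Activity fitted relative to DMSO.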
The nature of assay [16]: CCTE_Mundy_HCI_iCellGluta_NOG_NeuriteCount: CCTE's Neurite Outgrowth Assay in iCellGluta cells for Neurite Count, Mundy Lab (AID 2284342; active means hit-call score of the fitted dose curve at least 0.9, where 1 is the maximum;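 further: chemical exposure about 48 hours starting 2 hours after plating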).
Assay [17] has as its target mouse Estrogen Receptor alpha (Era), Esr1 (gene 13982) (UniProt P19785). In words: NVS_NR_mERa: NovaScreen (NVS) Nuclear Receptor Binding Assay for mouse Estrogen Receptor alpha (Era) (AID 2283378; active means hit-call score of the fitted dose curve at least 0.9, where 1 is the maximum;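 further: hit means loss of bound radioligand signal relative to DMSO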). The gist of the method:
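Cell-free radioligand competitive displacement binding, read by filter-based scintillation counting 18 h after dosing. Primary screen run in duplicate at 25 uM, actives retested in concentration series; loss of signal versus DMSO.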

The nature of assay [18]: CCTE_Shafer_MEA_acute_cross_correlation_HWHM: CCTE's Neural Acute Assay for Cross Correlation at Half Width at Half Maximum, Shafer Lab (AID 2284026).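 Further: hits are a decrease in cross-correlogram half width relative to DMSO.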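 On outcome: spontaneous network firing of rat primary cortical neurons on multiwell microelectrode arrays.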 The method in brief: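 Rat primary cortical neurons on 48-well MEA plates; 40-min baseline and 40-min post-exposure recordings at 37 C on DIV 13 or 15, compounds 0.03-40 uM. Spikes detected at 8x rms noise; percent change in cross-correlogram HWHM per well vs baseline.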

In assay [19] the target is human Matrix Metalloproteinase-9 (MMP9), MMP9 (gene 4318) (UniProt P14780). The assay is described as follows: NVS_ENZ_hMMP9: NovaScreen (NVS) Enzymatic Assay for human Matrix Metalloproteinase-9 (MMP9) (AID 2283190; active means hit-call score of the fitted dose curve at least 0.9, where 1 is the maximum;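 further: cell-free recombinant MMP9 protease activity read by fluorescent substrate signal; active means inhibition seen as loss of fluorescence signal versus DMSO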). The method in brief:
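Screening concentration 25 uM, duplicate wells, then dose series for confirmation. Cell-free enzymatic reaction measured by fluorescence intensity 1 h post-dosing; decreased signal versus DMSO taken as activity.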

For assay [20], the target named is human Peripheral-type Benzodiazepine Receptor (PBR), TSPO (gene 706) (UniProt P30536). In words: NVS_MP_hPBR: NovaScreen (NVS) Membrane Protein Assay for human Peripheral-type Benzodiazepine Receptor (PBR) (AID 2283331; active means hit-call score of the fitted dose curve at least 0.9, where 1 is the maximum;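 further: hits reduce radioligand binding relative to DMSO baseline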). The method in brief: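 Radioligand displacement on human colonic cell membranes, 1 h incubation; bound radioactivity by filtration and scintillation counting. Primary screen in duplicate at 25 uM single concentration, actives followed up in concentration series; loss of binding versus DMSO.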

Records with an inconclusive call do not appear. The source made the active and inactive calls. How the source made its calls, unless noted: active means hit-call score of the fitted dose curve at least 0.9, where 1 is the maximum; inactive means score below 0.9.

human Peripheral-type Benzodiazepine Receptor (PBR), TSPO (gene 706), sequence (P30536 whole entry, looked up): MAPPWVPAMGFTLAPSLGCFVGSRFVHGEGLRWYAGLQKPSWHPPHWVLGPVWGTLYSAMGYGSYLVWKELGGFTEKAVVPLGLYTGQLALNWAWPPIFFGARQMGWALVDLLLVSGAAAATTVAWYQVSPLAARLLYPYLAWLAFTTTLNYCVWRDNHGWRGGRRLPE
mouse Estrogen Receptor alpha (Era), Esr1 (gene 13982), sequence (P19785 whole entry, looked up): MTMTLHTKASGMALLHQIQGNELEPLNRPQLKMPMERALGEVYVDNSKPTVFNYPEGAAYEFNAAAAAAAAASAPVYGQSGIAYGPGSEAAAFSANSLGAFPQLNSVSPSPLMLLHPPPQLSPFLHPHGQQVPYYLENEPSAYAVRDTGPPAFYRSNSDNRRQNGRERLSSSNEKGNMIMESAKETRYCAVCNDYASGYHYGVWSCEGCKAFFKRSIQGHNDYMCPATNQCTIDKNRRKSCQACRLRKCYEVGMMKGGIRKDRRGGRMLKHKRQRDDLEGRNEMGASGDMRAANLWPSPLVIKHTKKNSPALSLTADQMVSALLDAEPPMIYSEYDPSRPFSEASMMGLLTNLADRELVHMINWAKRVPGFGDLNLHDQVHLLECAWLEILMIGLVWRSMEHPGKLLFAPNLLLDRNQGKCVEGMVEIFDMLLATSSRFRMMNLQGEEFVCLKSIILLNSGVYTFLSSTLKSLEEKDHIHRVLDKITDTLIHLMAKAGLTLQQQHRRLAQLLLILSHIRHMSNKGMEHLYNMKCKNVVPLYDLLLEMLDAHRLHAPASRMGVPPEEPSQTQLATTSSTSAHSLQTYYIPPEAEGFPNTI
human Matrix Metalloproteinase-9 (MMP9), MMP9 (gene 4318), sequence (P14780 whole entry, looked up): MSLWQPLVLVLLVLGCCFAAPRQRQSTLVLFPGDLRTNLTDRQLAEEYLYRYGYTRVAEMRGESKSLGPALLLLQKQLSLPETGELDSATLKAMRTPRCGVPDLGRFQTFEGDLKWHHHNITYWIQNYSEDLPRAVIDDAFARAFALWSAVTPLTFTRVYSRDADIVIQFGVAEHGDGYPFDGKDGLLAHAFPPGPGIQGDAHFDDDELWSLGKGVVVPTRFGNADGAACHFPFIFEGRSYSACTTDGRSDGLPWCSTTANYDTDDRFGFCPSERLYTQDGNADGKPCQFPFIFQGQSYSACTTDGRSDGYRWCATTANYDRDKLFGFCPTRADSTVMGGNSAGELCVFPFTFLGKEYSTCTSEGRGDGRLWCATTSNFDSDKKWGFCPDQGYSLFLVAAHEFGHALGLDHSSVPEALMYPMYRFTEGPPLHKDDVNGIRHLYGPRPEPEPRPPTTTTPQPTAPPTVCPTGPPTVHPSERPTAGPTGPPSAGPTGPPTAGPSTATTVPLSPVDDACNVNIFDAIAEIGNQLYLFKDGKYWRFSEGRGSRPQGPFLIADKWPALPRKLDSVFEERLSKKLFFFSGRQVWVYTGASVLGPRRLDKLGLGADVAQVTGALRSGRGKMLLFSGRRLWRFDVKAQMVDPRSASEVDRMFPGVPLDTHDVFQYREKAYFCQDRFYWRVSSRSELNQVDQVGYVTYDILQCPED

Regarding `CN(C)CCC(c1ccc(Cl)cc1)c1ccccn1` (stereo not given), the compound was called inactive in assay [1], in assay [2], in [3], in [4], in assay [5] and in assay [6]. Besides, the outcome in assay [7], in assay [8], in [9], in [10], in assay [11] and in assay [12] was inactive. For the same compound, the call in assay [13], in [14], in assay [15] and in assay [16] was inactive.

As to `COC(OC)C(C)c1ccccc1` (stereo not given), the call in assay [17] was inactive.

As for `CC1(C)S[C@@H]2[C@H](NC(=O)[C@H](N)c3ccccc3)C(=O)N2[C@H]1C(=O)O`, the outcome in [18], in assay [1], in assay [2], in assay [3], in assay [4] and in assay [5] was inactive. The call in assay [6], in assay [7], in [8], in [9], in assay [10] and in [11] was inactive. Further, the compound was classed as inactive in [12], in assay [13], in assay [14], in assay [15] and in assay [16].

Regarding `CN(C)c1ccc(C(c2ccccc2)c2ccc(N(C)C)cc2)cc1`, the compound was classed as inactive in assay [19]. Also, the AC50 in assay [20] is 2.78 µM (active).

Consider `CN(C)Cc1cc(C(C)(C)C)c(O)c(C(C)(C)C)c1`, for which the AC50 in assay [18] was 15 µM (active).

As for `NC(N)=Nc1nc(CSCCC(N)=NS(N)(=O)=O)cs1`, the result in [18], in assay [1], in assay [2], in assay [3], in assay [4] and in [5] was inactive. Besides, the outcome in assay [6], in [7], in assay [8], in [9], in assay [10] and in [11] was inactive. Besides, the outcome in assay [12], in assay [13], in assay [14], in assay [15] and in assay [16] was inactive.

Regarding `C=CC(C)(CCC=C(C)C)OC(=O)c1ccccc1` (stereo not given), the compound was called inactive in assay [17].

For `Cc1cc(O)cc(C)c1Cl`, in assay [20], the AC50 was 8.12 µM (active).

With `CCC(C)(CCC(C)C)C(=O)O` (stereo not given), the AC50 in assay [19] is 2.32 µM (active).

For the compound `O=C(C(=O)c1ccccc1)c1ccccc1`, the AC50 in [20] is 9.56 µM (active).

Take `CCO[Si](OCC)(OCC)c1ccccc1`: in assay [19], the AC50 was 1.37 µM (active).

With `Cc1cc2nc3c(=O)[nH]c(=O)nc-3n(C[C@H](O)[C@H](O)[C@H](O)CO)c2cc1C`, the outcome in [17] was inactive.

A word on the AC50: it is the concentration giving half of the maximal activity seen.
